The sample as a whole holds a higher share of hits than the screen did.
CBX7 AlphaScr – inhibitors of human CBX7 binding to H3K27me3 peptide; O95931; AlphaScreen His6-CBX7 / biotin-H3K27me3 peptide binding; stronger effect = lower value; normalised signal (fraction of DMSO) (concentration not given with the values); 66,000 compounds, 1.1% hits; AID 1224903; in the data active = normalised signal below about 0.5
Target sequence (O95931 whole entry, looked up): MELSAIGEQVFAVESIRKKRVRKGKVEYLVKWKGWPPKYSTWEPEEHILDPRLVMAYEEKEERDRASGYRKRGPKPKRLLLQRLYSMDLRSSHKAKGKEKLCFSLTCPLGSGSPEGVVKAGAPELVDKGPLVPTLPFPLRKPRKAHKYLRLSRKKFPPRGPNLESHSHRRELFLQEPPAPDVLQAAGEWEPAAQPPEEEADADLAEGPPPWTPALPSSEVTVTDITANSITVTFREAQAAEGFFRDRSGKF
* = called active by the depositor; ! = a repeat was not active.

SMILES	CBX7 AlphaScr
CCCCCC(=O)Nc1ncc2c(n1)CC(C)(C)CC2=O	1.07
O=c1c2ccccc2nc(-c2ccccc2F)n1Cc1c(F)cccc1Cl	0.989
Cc1ccc(NC(=O)CSc2nc3nc(C)c(Cc4cccc(C)c4)c(C)n3n2)cc1	1.16
CCOc1ccc(C(=O)N(Cc2ccc(OC)cc2)C2CCS(=O)(=O)C2)cc1 (stereo not given)	0.944
COCc1nnc(NC(=O)c2ccc(S(=O)(=O)N(CC(C)C)CC(C)C)cc2)o1	0.0806*
Cc1ccc(Nc2nc(-c3c(C)nc4cc(C)ccn34)cs2)c(C)c1	0.416*!
CCN(CCCNC(=O)CCn1c(=O)[nH]c2ccccc2c1=O)c1cccc(C)c1	1
Cc1nc2c(-c3ccccc3)c(C)nn2c(C)c1CCC(=O)NCc1cccnc1	1.18
Cc1ccccc1Cc1c(C)nc2nc(SCC(=O)NCC3CCCO3)nn2c1C (stereo not given)	1.11
c1ccc2cc(-c3csc(Nc4ccc5c(c4)OCO5)n3)ccc2c1	0.495*
CCOC(=O)c1ccccc1NC(=O)CCc1c(C)nc2cc(-c3cccc(F)c3)nn2c1C	1.08
O=C(Nc1ccc(-c2nc3ccccc3o2)c(O)c1)c1ccc2c(c1)OCCO2	0.716
CC(C)c1ccc(NC(=O)CN(C)S(=O)(=O)c2cccc3cccnc23)cc1	1.08
CC1CCN(S(=O)(=O)c2ccc(C(=O)Nc3nc(-c4ccncc4)cs3)cc2)CC1	0.998
COc1ccccc1Nc1cc(C(F)(F)F)nc2c(OC)ccc(OC)c12	0.205*
CN(C1CCCCC1)S(=O)(=O)c1ccc(C(=O)Nc2nnc(C3CC3)o2)cc1	0.0285*
CN1CCN(C(=O)c2cn(C3CCCC3)c(=O)c3c2c2ccccc2n3C)CC1	0.905
CC1CCC(NC(=O)c2csc3c2CCCCC3)CC1 (stereo not given)	1.04
Cc1ccc(Nc2c(-c3ccc(C)cc3)nc3ccccn23)cc1	1.28
COc1ccccc1/C=C/c1nn2c(-c3ccccc3)nnc2s1	1.04
CC(C)n1cnc2cc(NCc3cccc4ccccc34)ccc21	0.253*
CCOC(=O)c1cnn(-c2ccccc2)c1NC(=O)CSc1nc(C)cc(C)n1	1.04
CC1CCC(NC(=O)C2c3cccn3CC(=O)N2c2ccc(F)cc2)CC1 (stereo not given)	1.09
Cc1ccc(NC(=O)[C@H](CSCc2ccccc2)N2Cc3ccccc3C2=O)cc1F	0.891
COC(=O)c1c[nH]n2c(=O)c(Cc3ccccc3C)c(C)nc12	1.11
SMILES	CBX7 AlphaScr
COc1ccc2nc(N3CCC(C(=O)NCc4ccccn4)CC3)sc2c1	0.979
CCOC(=O)c1cnc2cc(Cl)c(OC)cc2c1N1CCN(c2cccc(Cl)c2)CC1	0.913
O=C(CCc1ccccc1)Nc1c(-c2cccs2)nc2ccccn12	0.951
Nc1ccc(-c2ccc(-c3cnc4ccccc4n3)cc2)cc1	0.146*
COc1cccc(CNc2ccc3c(c2)ncn3-c2ccccc2)c1OC	0.259*
CC1CCCCN1CCCNC(=O)c1ccc2c(c1)N(Cc1c(F)cccc1Cl)C(=O)CS2 (stereo not given)	0.991
COCc1nnc(NC(=O)c2ccc(S(=O)(=O)N3CCCCC3C)cc2)o1 (stereo not given)	0.736
COc1ccc(NC(=O)c2c(NCc3sccc3C)sc3c2CCCCC3)c(OC)c1	0.52
CC1CCCCN1S(=O)(=O)c1ccc(C(=O)Nc2nc(-c3ccccn3)cs2)cc1 (stereo not given)	0.193*
Cc1c(NC(=O)c2ccccc2F)cccc1-c1nc2cc(Cl)ccc2o1	1.12
CC(C)CCNC(=O)CN1C(=O)CSc2ncccc21	1
CCc1ccc(N(C)S(=O)(=O)c2ccc3[nH]cc(C(=O)N(CC)CC)c(=O)c3c2)cc1	0.847
O=C(CN1C(=O)c2ccccc2C1=O)Nc1nc(-c2ccc3c(c2)OCO3)cs1	1.07
COc1ccc(Br)cc1S(=O)(=O)NCCc1c(C)[nH]c2ccccc12	0.803
Cc1ccc(-c2[nH]c(-c3c[nH]c4ccccc34)nc2-c2ccccc2)cc1	0.377*
Cc1ccccc1OCc1nc(Cc2ccc(Cl)cc2)no1	1.4
O=C(Cn1ncc2ccsc2c1=O)NCCCN1CCOCC1	1.04
COC(CNC(=O)Cc1ccc(-n2c(=O)[nH]c3ccsc3c2=O)cc1)OC	1.01
O=C(O)c1ccccc1C(=O)Nc1nc(-c2cccs2)cs1	0.998
CCc1ccc(NC(=O)c2sc3ncn(CC(=O)N(CC)CC)c(=O)c3c2C)cc1	1.1
COc1cccc(C(=O)N2CC(=O)Nc3ccc(Br)cc3C2c2ccccc2)c1 (stereo not given)	0.938
O=C(CSc1nnc(CNC(=O)c2ccccc2F)o1)Nc1cc(C(F)(F)F)ccc1Cl	1.1
CCCC1CCC(c2nc(-c3ccc(OC(F)F)cc3)no2)CC1 (stereo not given)	1.25
CCc1nc(C)ccc1OCC(=O)NCCCN(C)C	0.475*
CCOc1ccc(CCNC(=O)C2=CCN(S(=O)(=O)c3ccc(F)cc3)CC2)cc1OCC	1.09
SMILES	CBX7 AlphaScr
N#Cc1c(-c2ccc(F)cc2)c(C#N)c(=O)n(N)c1N	0.16*
COc1ccc(Nc2cc(C(=O)NCCCSC3CCCCC3)c3ccccc3n2)cc1	1
CC1CCN(c2nc(-c3ccccc3O)nc3ccccc23)CC1	1.04
Brc1ccc(-c2cnc3ccccc3n2)cc1	1.08
COc1ccccc1NC(=O)c1c(NCc2sccc2C)sc2c1CCCCC2	0.551
COc1cccc(CNC(=O)c2ccc(CNc3c(N4CCOCC4)c(=O)c3=O)cc2)c1	1.42
COc1ccccc1OCCCCc1c(C)n[nH]c1C	0.973
Cc1cccc(OCc2nc(C#N)c(NCc3ccc4c(c3)OCO4)o2)c1	0.432*
O=C(CN1CCCCCC1)Nc1nc(-c2ccccc2)cs1	0.977
COC(=O)c1c[nH]n2c(NC3CCCCC3)c(-c3cccc(C)c3)nc12	0.509
COc1ccccc1Nc1nc(-c2ccc(C)cc2)nc2ccccc12	1.41
Cc1cccc(OCc2nc(C#N)c(NCCN(C)C)o2)c1	1.01
Cc1cccc(OCC(=O)Nc2ccc(S(=O)(=O)Nc3ncccn3)cc2)c1	1.06
O=C(Cn1nc(-c2ccccc2)ccc1=O)NCCCN1CCCCC1	1.05
CCOc1ccc(-n2c(Cc3cc(=O)[nH]c(=O)[nH]3)nnc2SCC(=O)Nc2cccc(C)c2)cc1	1.08
Oc1ccc(-c2nc(-c3ccccc3)c(-c3ccc(F)cc3)[nH]2)cc1O	0.776
Cc1ccc(-c2cc(-c3cccc4nc(C)oc34)n[nH]2)c(O)c1	0.921
Fc1ccc(COc2ccccc2CNc2ccc(-c3nc4ccccc4s3)cc2)cc1	1.64
O=C(CSc1nnc(-c2cccc(F)c2)n1-c1ccccc1)NC(c1ccccc1)c1ccccc1	0.881
COc1ccc(Nc2c(-c3ccccn3)nc3ccc(Cl)cn23)cc1	0.718
Fc1ccc(-c2[nH]c(-c3c[nH]c4ccc(Br)cc34)nc2-c2ccccc2)cc1	0.455*
CCC1Oc2ccc(C)cc2N(CC(=O)N2CCN(c3cccc(C)c3C)CC2)C1=O (stereo not given)	1.02
COc1ccc(OC)c(NC2c3ccccc3C(=O)N2c2ccccn2)c1 (stereo not given)	0.722
COc1ccc(C2C(C(=O)Nc3ccc(F)cc3)CCC(=O)N2c2ccc3c(c2)OCO3)cc1 (stereo not given)	0.99

Screening results from PubChem.
